{"source": "PubChem BioAssay AID1159580", "about": "(chemical genetic matrix, 2015)", "test": "chemical genetic growth profiling, strain panel (AID 1159580);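 further: tested at 20 µM; growth read once vehicle control cultures reached saturation at 30 °C; 1 = growth at the plate median or of vehicle wells; lower values mean less growth of the strain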", "conditions": "S. cerevisiae deletion strains, growth OD", "note": "Where “and” joins values, the source holds several entries; their conditions need not be identical. Equal entries are not always repeated. In all, about 5,500 compounds went through this assay and about 2,000 (36%) were called active. Not shown: some 18% with an inconclusive outcome. The list shows a part of the results. A number with no mark means an inactive call. No stated cut-off is given here; in the data, active means normalized growth mostly below about 0.91 (no sharp cut-off); inconclusive means no clear call, values can overlap the other calls; inactive means mostly above about 0.92.", "data": [{"molecule": "CN(C)CCc1c[nH]c2ccc(CS(=O)(=O)N3CCCC3)cc12", "values": [{"measurement": "normalized growth", "setting": "locus YAL013W, strain DEP1, hits give low values", "value": 0.991}, {"measurement": "normalized growth", "setting": "locus YAL021C, strain ccr4, hits give low values", "value": 0.991}, {"measurement": "normalized growth", "setting": "locus YAL026C, strain drs2, hits give low values", "value": 0.976}, {"measurement": "normalized growth", "setting": "locus YAL030W, strain snc1, hits give low values", "value": 1.01}, {"measurement": "normalized growth", "setting": "locus YBL061C, strain skt5, hits give low values", "value": 1.01}, {"measurement": "normalized growth", "setting": "locus YBR009C, strain hhf1, hits give low values", "value": 0.925}, {"measurement": "normalized growth", "setting": "locus YBR021W, strain FUR4, hits give low values", "value": 1}, {"measurement": "normalized growth", "setting": "locus YBR023C, strain chs3, hits give low values", "value": 0.997}, {"measurement": "normalized growth", "setting": "locus YBR171W, strain sec66, hits give low values", "value": 1}, {"measurement": "normalized growth", "setting": "locus YBR229C, strain ROT2, hits give low values", "value": 0.995}, {"measurement": "normalized growth", "setting": "locus YBR231C, strain swc5, hits give low values", "value": 0.993}, {"measurement": "normalized growth", "setting": "locus YBR279W, strain paf1, hits give low values", "value": 0.986}, {"measurement": "normalized growth", "setting": "locus YCL011C, strain gbp2, hits give low values", "value": 0.982}, {"measurement": "normalized growth", "setting": "locus YCL016C, strain dcc1, hits give low values", "value": 1.02}, {"measurement": "normalized growth", "setting": "locus YCL029C, strain bik1, hits give low values", "value": 0.981}, {"measurement": "normalized growth", "setting": "locus YCL069W, strain vba3, hits give low values", "value": 0.977}, {"measurement": "normalized growth", "setting": "locus YCR088W, strain abp1, hits give low values", "value": 0.986}, {"measurement": "normalized growth", "setting": "locus YDL005C, strain med2, hits give low values", "value": 1.01}, {"measurement": "normalized growth", "setting": "locus YDL035C, strain GPR1, hits give low values", "value": 1.01}, {"measurement": "normalized growth", "setting": "locus YDL040C, strain nat1, hits give low values", "value": 0.99}, {"measurement": "normalized growth", "setting": "locus YDL074C, strain BRE1, hits give low values", "value": 1.05}, {"measurement": "normalized growth", "setting": "locus YDL101C, strain DUN1, hits give low values", "value": 0.987}, {"measurement": "normalized growth", "setting": "locus YDL134C, strain PPH21, hits give low values", "value": 0.99}, {"measurement": "normalized growth", "setting": "locus YDL185W, strain tfp1, hits give low values", "value": 0.979}, {"measurement": "normalized growth", "setting": "locus YDL192W, strain arf1, hits give low values", "value": 0.991}, {"measurement": "normalized growth", "setting": "locus YDR001C, strain nth1, hits give low values", "value": 0.98}, {"measurement": "normalized growth", "setting": "locus YDR069C, strain doa4, hits give low values", "value": 0.992}, {"measurement": "normalized growth", "setting": "locus YDR101C, strain arx1, hits give low values", "value": 0.986}, {"measurement": "normalized growth", "setting": "locus YDR137W, strain rgp1, hits give low values", "value": 0.986}, {"measurement": "normalized growth", "setting": "locus YDR150W, strain NUM1, hits give low values", "value": 0.999}, {"measurement": "normalized growth", "setting": "locus YDR159W, strain sac3, hits give low values", "value": "0.831 (active)"}, {"measurement": "normalized growth", "setting": "locus YDR162C, strain NBP2, hits give low values", "value": 1.01}, {"measurement": "normalized growth", "setting": "locus YDR195W, strain ref2", "value": 0.937}, {"measurement": "normalized growth", "setting": "locus YDR297W, strain sur2, hits give low values", "value": 0.996}, {"measurement": "normalized growth", "setting": "locus YDR318W, strain mcm21, hits give low values", "value": 0.996}, {"measurement": "normalized growth", "setting": "locus YDR334W, strain swr1, hits give low values", "value": 0.949}, {"measurement": "normalized growth", "setting": "locus YDR335W, strain msn5, hits give low values", "value": 0.982}, {"measurement": "normalized growth", "setting": "locus YDR388W, hits give low values", "value": 0.988}, {"measurement": "normalized growth", "setting": "locus YDR392W, strain spt3, hits give low values", "value": 0.972}, {"measurement": "normalized growth", "setting": "locus YDR502C, strain sam2, hits give low values", "value": 0.989}, {"measurement": "normalized growth", "setting": "locus YEL003W, strain gim4, hits give low values", "value": 0.977}, {"measurement": "normalized growth", "setting": "locus YEL037C, strain rad23, hits give low values", "value": 0.976}, {"measurement": "normalized growth", "setting": "locus YEL061C, strain CIN8 (second series), hits give low values", "value": 0.958}, {"measurement": "normalized growth", "setting": "locus YEL061C, strain CIN8, hits give low values", "value": 1}, {"measurement": "normalized growth", "setting": "locus YER015W, strain faa2, hits give low values", "value": 0.993}, {"measurement": "normalized growth", "setting": "locus YER016W, strain bim1, hits give low values", "value": 1.05}, {"measurement": "normalized growth", "setting": "locus YER110C, hits give low values", "value": 0.99}, {"measurement": "normalized growth", "setting": "locus YER111C, strain swi4, hits give low values", "value": 0.998}, {"measurement": "normalized growth", "setting": "locus YER155C, strain BEM2 (second series), hits give low values", "value": 1.02}, {"measurement": "normalized growth", "setting": "locus YER155C, strain BEM2, hits give low values", "value": 1.02}, {"measurement": "normalized growth", "setting": "locus YER167W, strain BCK2, hits give low values", "value": 0.992}, {"measurement": "normalized growth", "setting": "locus YFR010W, strain ubp6, hits give low values", "value": 0.947}, {"measurement": "normalized growth", "setting": "locus YGL078C, strain dbp3, hits give low values", "value": 0.985}, {"measurement": "normalized growth", "setting": "locus YGL086W, strain mad1, hits give low values", "value": 0.988}, {"measurement": "normalized growth", "setting": "locus YGL167C, strain pmr1, hits give low values", "value": 0.983}, {"measurement": "normalized growth", "setting": "locus YGL173C, strain kem1, hits give low values", "value": 0.958}, {"measurement": "normalized growth", "setting": "locus YGL227W, strain vid30, hits give low values", "value": 0.966}, {"measurement": "normalized growth", "setting": "locus YGL240W, strain doc1, hits give low values", "value": 0.926}, {"measurement": "normalized growth", "setting": "locus YGL248W, strain PDE1, hits give low values", "value": 0.993}, {"measurement": "normalized growth", "setting": "locus YGL253W, strain hxk2, hits give low values", "value": 1}, {"measurement": "normalized growth", "setting": "locus YGR078C, strain PAC10, hits give low values", "value": 1.01}, {"measurement": "normalized growth", "setting": "locus YGR135W, strain pre9, hits give low values", "value": 0.999}, {"measurement": "normalized growth", "setting": "locus YGR229C, strain SMI1, hits give low values", "value": 1.01}, {"measurement": "normalized growth", "setting": "locus YGR252W, strain gcn5, hits give low values", "value": 1.03}, {"measurement": "normalized growth", "setting": "locus YHR013C, strain ard1, hits give low values", "value": 1.02}, {"measurement": "normalized growth", "setting": "locus YHR027C, strain rpn1, hits give low values", "value": 0.984}, {"measurement": "normalized growth", "setting": "locus YHR030C, strain SLT2, hits give low values", "value": "0.995 and 0.96"}, {"measurement": "normalized growth", "setting": "locus YHR079C, strain IRE1 (second series), hits give low values", "value": 0.981}, {"measurement": "normalized growth", "setting": "locus YHR079C, strain IRE1, hits give low values", "value": 0.984}, {"measurement": "normalized growth", "setting": "locus YHR094C, strain hxt1, hits give low values", "value": 0.987}, {"measurement": "normalized growth", "setting": "locus YHR129C, strain ARP1, hits give low values", "value": 0.981}, {"measurement": "normalized growth", "setting": "locus YHR142W, strain chs7, hits give low values", "value": 0.976}, {"measurement": "normalized growth", "setting": "locus YHR200W, strain rpn10, hits give low values", "value": 0.991}, {"measurement": "normalized growth", "setting": "locus YIL066C, strain RNR3, hits give low values", "value": 0.998}, {"measurement": "normalized growth", "setting": "locus YIL073C, strain SPO22, hits give low values", "value": 0.999}, {"measurement": "normalized growth", "setting": "locus YIL125W, strain kgd1, hits give low values", "value": 0.994}, {"measurement": "normalized growth", "setting": "locus YIR030C, strain dcg1, hits give low values", "value": 0.983}, {"measurement": "normalized growth", "setting": "locus YJL092W, strain hpr5, hits give low values", "value": 0.99}, {"measurement": "normalized growth", "setting": "locus YJL095W, strain BCK1 (second series), hits give low values", "value": 0.991}, {"measurement": "normalized growth", "setting": "locus YJL095W, strain BCK1, hits give low values", "value": "0.984 and 0.977"}, {"measurement": "normalized growth", "setting": "locus YJL115W, strain asf1, hits give low values", "value": 0.987}, {"measurement": "normalized growth", "setting": "locus YJL129C, strain trk1, hits give low values", "value": 0.994}, {"measurement": "normalized growth", "setting": "locus YJL134W, strain LCB3, hits give low values", "value": 0.991}, {"measurement": "normalized growth", "setting": "locus YJL154C, strain vps35, hits give low values", "value": 0.978}, {"measurement": "normalized growth", "setting": "locus YJL164C, strain tpk1, hits give low values", "value": 0.99}, {"measurement": "normalized growth", "setting": "locus YJL166W, strain qcr8, hits give low values", "value": 0.986}, {"measurement": "normalized growth", "setting": "locus YJL168C, strain set2, hits give low values", "value": 0.987}, {"measurement": "normalized growth", "setting": "locus YJL187C, strain SWE1 (second series), hits give low values", "value": 0.986}, {"measurement": "normalized growth", "setting": "locus YJL187C, strain SWE1, hits give low values", "value": 1.01}, {"measurement": "normalized growth", "setting": "locus YJR043C, strain POL32, hits give low values", "value": 0.994}, {"measurement": "normalized growth", "setting": "locus YJR066W, strain TOR1, hits give low values", "value": 0.925}]}]}
